# Laboratory results: the supplement of paper PMC8975748
# Structures can show the parent of a compound that is named as a salt. ± gives the standard deviation of the averaged measurements.
# Assays:
# [1] = system: Saccharomyces cerevisiae BY4741 SeMeCo community; assay: mean cell size (pixel area) (pixels); higher = larger cells; details: 10 µM; 24 h; SM minimal medium
# Outline: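 Yeast cells were fixed with paraformaldehyde, imaged by automated confocal microscopy and analysed in Harmony to obtain mean cell pixel area per well. They came from a four-plasmid fluorescent Saccharomyces cerevisiae BY4741 community, each plasmid complementing one auxotrophy and carrying a fluorescent marker. Before imaging, 70 µl of culture at OD600 = 0.3 was incubated for 24 h in SM medium in 384-well plates predosed acoustically with drug (final 10 µM). Values are means of 3 replicates. Same SeMeCo high-content imaging drug screen: Selleck FDA-approved drugs at 10 µM, 24 h in SM medium, 384-well plates, 3 replicates.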
# [2] = system: Saccharomyces cerevisiae BY4741 SeMeCo community; assay: z-score of prototroph abundance vs DMSO median; higher = larger share of this subpopulation than in DMSO controls; details: 10 µM; 24 h; SM minimal medium; subpopulation (auxotrophy): Prototroph
# Outline: (§1)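 Automated confocal microscopy of paraformaldehyde-fixed cells was used to follow a Saccharomyces cerevisiae BY4741 community carrying four plasmids, each restoring one auxotrophy and encoding a distinct fluorescent protein. The community was pre-grown overnight to OD600 1.0, diluted to 0.3, and added at 70 µl to 384-well plates acoustically predosed with library drugs (10 µM final) for 24 h of growth in minimal SM medium. Single-auxotroph fluorescent strains set thresholds and autofluorescence correction, and each subpopulation's abundance was scored as a z-score against the vehicle-well median.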
# [3] = system: Saccharomyces cerevisiae BY4741 SeMeCo community; assay: z-score of subpopulation abundance vs DMSO median, subpopulation auxotrophic for M; higher = larger share of this subpopulation than in DMSO controls; details: 10 µM; 24 h; SM minimal medium; subpopulation (auxotrophy): M
# Outline: as §1
# [4] = system: Saccharomyces cerevisiae BY4741 SeMeCo community; assay: z-score of subpopulation abundance vs DMSO median, subpopulation auxotrophic for L; higher = larger share of this subpopulation than in DMSO controls; details: 10 µM; 24 h; SM minimal medium; subpopulation (auxotrophy): L
# Outline: as §1
# [5] = system: Saccharomyces cerevisiae BY4741 SeMeCo community; assay: z-score of subpopulation abundance vs DMSO median, subpopulation auxotrophic for U; higher = larger share of this subpopulation than in DMSO controls; details: 10 µM; 24 h; SM minimal medium; subpopulation (auxotrophy): U
# Outline: as §1
# [6] = system: Saccharomyces cerevisiae BY4741 SeMeCo community; assay: z-score of subpopulation abundance vs DMSO median, subpopulation auxotrophic for H; higher = larger share of this subpopulation than in DMSO controls; details: 10 µM; 24 h; SM minimal medium; subpopulation (auxotrophy): H
# Outline: as §1
# [7] = system: Saccharomyces cerevisiae BY4741 SeMeCo community; assay: z-score of subpopulation abundance vs DMSO median, subpopulation auxotrophic for LU; higher = larger share of this subpopulation than in DMSO controls; details: 10 µM; 24 h; SM minimal medium; subpopulation (auxotrophy): LU
# Outline: as §1
# [8] = system: Saccharomyces cerevisiae BY4741 SeMeCo community; assay: z-score of subpopulation abundance vs DMSO median, subpopulation auxotrophic for LM; higher = larger share of this subpopulation than in DMSO controls; details: 10 µM; 24 h; SM minimal medium; subpopulation (auxotrophy): LM
# Outline: as §1
# [9] = system: Saccharomyces cerevisiae BY4741 SeMeCo community; assay: z-score of subpopulation abundance vs DMSO median, subpopulation auxotrophic for HM; higher = larger share of this subpopulation than in DMSO controls; details: 10 µM; 24 h; SM minimal medium; subpopulation (auxotrophy): HM
# Outline: as §1
# [10] = system: Saccharomyces cerevisiae BY4741 SeMeCo community; assay: z-score of subpopulation abundance vs DMSO median, subpopulation auxotrophic for HU; higher = larger share of this subpopulation than in DMSO controls; details: 10 µM; 24 h; SM minimal medium; subpopulation (auxotrophy): HU
# Outline: as §1
# [11] = system: Saccharomyces cerevisiae BY4741 SeMeCo community; assay: z-score of subpopulation abundance vs DMSO median, subpopulation auxotrophic for UM; higher = larger share of this subpopulation than in DMSO controls; details: 10 µM; 24 h; SM minimal medium; subpopulation (auxotrophy): UM
# Outline: as §1
# [12] = system: Saccharomyces cerevisiae BY4741 SeMeCo community; assay: z-score of subpopulation abundance vs DMSO median, subpopulation auxotrophic for HL; higher = larger share of this subpopulation than in DMSO controls; details: 10 µM; 24 h; SM minimal medium; subpopulation (auxotrophy): HL
# Outline: as §1
# [13] = system: Saccharomyces cerevisiae BY4741 SeMeCo community; assay: z-score of subpopulation abundance vs DMSO median, subpopulation auxotrophic for HLU; higher = larger share of this subpopulation than in DMSO controls; details: 10 µM; 24 h; SM minimal medium; subpopulation (auxotrophy): HLU
# Outline: as §1
# [14] = system: Saccharomyces cerevisiae BY4741 SeMeCo community; assay: z-score of subpopulation abundance vs DMSO median, subpopulation auxotrophic for LUM; higher = larger share of this subpopulation than in DMSO controls; details: 10 µM; 24 h; SM minimal medium; subpopulation (auxotrophy): LUM
# Outline: as §1
# [15] = system: Saccharomyces cerevisiae BY4741 SeMeCo community; assay: z-score of subpopulation abundance vs DMSO median, subpopulation auxotrophic for HLUM; higher = larger share of this subpopulation than in DMSO controls; details: 10 µM; 24 h; SM minimal medium; subpopulation (auxotrophy): HLUM
# Outline: as §1
# [16] = system: Saccharomyces cerevisiae BY4741 SeMeCo community; assay: z-score of subpopulation abundance vs DMSO median, subpopulation auxotrophic for HLM; higher = larger share of this subpopulation than in DMSO controls; details: 10 µM; 24 h; SM minimal medium; subpopulation (auxotrophy): HLM
# Outline: as §1
# [17] = system: Saccharomyces cerevisiae BY4741 SeMeCo community; assay: z-score of subpopulation abundance vs DMSO median, subpopulation auxotrophic for HUM; higher = larger share of this subpopulation than in DMSO controls; details: 10 µM; 24 h; SM minimal medium; subpopulation (auxotrophy): HUM
# Outline: as §1
SMILES,mean cell size [1],z-score of prototroph abundance [2],z-score of subpopulation abundance [3],z-score of subpopulation abundance [4],z-score of subpopulation abundance [5],z-score of subpopulation abundance [6],z-score of subpopulation abundance [7],z-score of subpopulation abundance [8],z-score of subpopulation abundance [9],z-score of subpopulation abundance [10],z-score of subpopulation abundance [11],z-score of subpopulation abundance [12],z-score of subpopulation abundance [13],z-score of subpopulation abundance [14],z-score of subpopulation abundance [15],z-score of subpopulation abundance [16],z-score of subpopulation abundance [17]
C[C@@H](O)[C@H]1C(=O)N2C(C(=O)O)=C(S[C@@H]3CN[C@H](C(=O)N(C)C)C3)[C@H](C)[C@H]12 [Meropenem Trihydrate],12.6 ± 0.27,-0.19,0.89,0.38,-0.82,1.09,0.63,0.14,1.13,-0.59,-0.82,0.55,0.91,-0.3,-0.25,,
Cc1c(Cl)cccc1Nc1ccccc1C(=O)O [Tolfenamic Acid],12.7 ± 0.24,1.21,-0.25,,0.15,,-1.24,-1.47,-1.11,-0.34,-0.9,-0.69,-1.46,-1.95,-1.09,-0.79,-0.87
COc1cc(Cc2cnc(N)nc2N)cc(OC)c1OC [Trimethoprim],12.4 ± 0.14,0.19,0.01,,0.2,-0.5,0.14,-0.07,-0.06,0,0.07,-0.46,0.25,0.27,-0.22,-0.6,-0.12
OCCN1CCN(CCCN2c3ccccc3Sc3ccc(Cl)cc32)CC1 [Perphenazine],12.3 ± 0.2,-0.28,-0.42,-0.47,,0.04,0.15,-0.01,0.07,0.72,0.06,0.11,0.1,0.66,-0.22,,
CN1CCN(CCCN2c3ccccc3Sc3ccc(Cl)cc32)CC1 [Prochlorperazine dimaleate salt],12.4 ± 0.15,-0.98,0.75,,-0.36,,-0.07,0.75,1.58,0.89,0.65,0.69,0.49,1.88,0.48,0.12,1.51
CC[C@H](c1ccc(O)cc1)[C@@H](CC)c1ccc(O)cc1 [Hexestrol],12.7 ± 0.21,1.27,0.45,,-0.6,-0.31,-1.49,-0.2,-0.94,-0.58,-0.86,,-0.58,-1.39,-1.21,-0.94,-0.88
C=C[C@]1(C)C[C@@H](OC(=O)CSC(C)(C)CNC(=O)[C@H](N)C(C)C)[C@]2(C)[C@H](C)CC[C@]3(CCC(=O)[C@H]32)[C@@H](C)[C@@H]1O [Valnemulin HCl],,-0.65,0.05,0.38,0.15,0.85,0.87,0.54,0.32,1.22,0.26,0.85,1.01,0.67,0.48,,
Cc1c(-c2ccc(O)cc2)n(Cc2ccc(OCCN3CCCCCC3)cc2)c2ccc(O)cc12 [Bazedoxifene Acetate],,-0.23,0.99,-0.2,-0.25,,0.06,-0.35,0.8,-1.12,0.36,-0.12,0.21,0.65,,,-0.26
CC(=O)O[C@]1(C(C)=O)CC[C@H]2[C@@H]3C[C@H](C)C4=CC(=O)CC[C@]4(C)[C@H]3CC[C@@]21C [Medroxyprogesterone acetate],12.6 ± 0.18,0.03,0.21,-0.93,0.34,0.12,0.01,-0.1,0.17,0.62,0.34,-0.1,-0.17,-0.28,-0.36,,
NC12CC3CC(CC(C3)C1)C2 [Amantadine],,0,-0.63,0.99,-0.38,0.12,0.79,0.28,-0.03,-0.15,0.12,-0.09,0.22,-0.04,-0.31,,
CN(C)CCOc1ccc(/C(=C(/CCCl)c2ccccc2)c2ccccc2)cc1 [Toremifene Citrate],12.1 ± 0.2,-1.18,-0.37,,0.79,,0.34,0.69,0.66,2.51,0.54,,1.1,0.81,-0.23,1.44,0.27
COc1ccc(C2CNC(=O)C2)cc1OC1CCCC1 (stereo not drawn) [S- (+)-Rolipram],,1.36,-0.3,-0.9,-0.01,-0.73,-0.96,-0.87,-0.72,-0.33,-1.18,-0.58,-1.07,,-1.15,,-0.99
Cc1cc(-c2ccc(/N=N/c3ccc4c(S(=O)(=O)O)cc(S(=O)(=O)O)c(N)c4c3O)c(C)c2)ccc1/N=N/c1ccc2c(S(=O)(=O)O)cc(S(=O)(=O)O)c(N)c2c1O [Evans Blue],,,-14.3,-1.65,1.78,4.9,4.41,-5.69,-7.3,,-9.56,8.09,429,-5.24,-2.52,,-6.59
CN1C2CCC1CC(OC(=O)C(O)c1ccccc1)C2 (stereo not drawn) [Homatropine Bromide],12.31 ± 0.032,-0.38,-0.4,,1.49,-0.41,0.66,-0.11,-1.06,0.61,0.94,-0.63,-0.08,0.09,0.14,-0.76,0
